Common to all, as to assay: glycan array binding signal (z-score within array); higher = stronger binding
Common to all, as to conditions: glycan notation: IUPAC condensed, linker removed

Test [1] concerns the target Fuc(a1-2)Gal(b1-3)GlcNAc(b1-2)Man(a1-3)[Fuc(a1-2)Gal(b1-3)GlcNAc(b1-2)Man(a1-6)]Man(b1-4)GlcNAc(b1-4)GlcNAc. Put shortly: (§1)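 Glycan array data came from 3228 arrays in the Consortium for Functional Glycomics database, and only arrays with an available protein sequence were kept. Glycan names were put into IUPAC-condensed notation, and columns mapping to the same glycan were averaged. The binding signal is a within-array Z-score, averaged across arrays of one protein sequence run at different concentrations or buffers and across linkers. A negative Z-score can be read as non-binding.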

Test [2] addresses Fuc(a1-2)Gal(b1-3)GlcNAc(b1-3)[Fuc(a1-2)Gal(b1-3)GlcNAc(b1-6)]GalNAc. An outline of the steps: as §1
Test [3] concerns the target Fuc(a1-2)Gal(b1-4)GlcNAc(b1-6)GalNAc. An outline of the steps: as §1
Test [4] concerns the target Fuc(a1-2)Gal(b1-4)GlcNAc6S. An outline of the steps: as §1
The target in test [5] is Fuc(a1-2)Gal3S(b1-4)GlcNAc. Put shortly:
as §1

The target of test [6] is Fuc(a1-2)[Gal(a1-3)]Gal(b1-3)GalNAc. An outline of the steps: as §1
Test [7] addresses Fuc(a1-2)[Gal(a1-3)]Gal(b1-4)GlcNAc. Put shortly: as §1
The target in test [8] is Fuc(a1-2)[Gal(a1-3)]Gal(b1-4)[Fuc(a1-3)]GlcNAc. Put shortly:
as §1

For test [9], the target named is Gal(a1-3)Gal(b1-3)GlcNAc(b1-2)Man(a1-3)[Gal(a1-3)Gal(b1-3)GlcNAc(b1-2)Man(a1-6)]Man(b1-4)GlcNAc(b1-4)GlcNAc. Put shortly:
as §1

Test [10] deals with Gal(a1-3)Gal(b1-3)[Fuc(a1-4)]GlcNAc(b1-2)Man(a1-3)[Gal(a1-3)Gal(b1-3)[Fuc(a1-4)]GlcNAc(b1-2)Man(a1-6)]Man(b1-4)GlcNAc(b1-4)GlcNAc. Put shortly:
as §1

A further test has as its target Gal(a1-3)Gal(b1-4)Glc. Put shortly:
as §1

The target in test [11] is Gal(a1-4)Gal(b1-3)GlcNAc(b1-2)Man(a1-3)[Gal(a1-4)Gal(b1-3)GlcNAc(b1-2)Man(a1-6)]Man(b1-4)GlcNAc(b1-4)GlcNAc. An outline of the steps: as §1
Test [12] deals with Gal(b1-3)GlcNAc(a1-6)Gal(b1-4)GlcNAc. Put shortly: as §1
The target of test [13] is Gal(b1-3)GlcNAc(b1-2)Man(a1-3)[Gal(b1-3)GlcNAc(b1-2)Man(a1-6)]Man(b1-4)GlcNAc(b1-4)GlcNAc. Put shortly:
as §1

Test [14] concerns the target Gal(b1-3)[GlcNAc(b1-6)]GalNAc. Put shortly:
as §1

A further test concerns the target Gal(b1-4)GlcNAc(b1-2)Man. An outline of the steps:
as §1

Test [15] concerns the target Gal(b1-4)GlcNAc(b1-2)Man(a1-3)Man(b1-4)GlcNAc(b1-4)GlcNAc. An outline of the steps:
as §1

The target of test [16] is Gal(b1-4)GlcNAc(b1-2)Man(a1-3)[Gal(b1-4)GlcNAc(b1-2)Man(a1-6)]Man(b1-4)GlcNAc(b1-4)[Fuc(a1-6)]GlcNAc. Put shortly: as §1
Test [17] concerns the target Gal(b1-4)GlcNAc(b1-3)Gal(b1-3)GalNAc. Put shortly: as §1
For test [18], the target named is Gal(b1-4)GlcNAc(b1-3)Gal(b1-4)GlcNAc(b1-2)Man(a1-3)[Gal(b1-4)GlcNAc(b1-3)Gal(b1-4)GlcNAc(b1-2)Man(a1-6)]Man(b1-4)GlcNAc(b1-4)GlcNAc. Put shortly: as §1
Test [19] has as its target Gal(b1-4)GlcNAc(b1-3)Gal(b1-4)GlcNAc(b1-2)[Gal(b1-4)GlcNAc(b1-3)Gal(b1-4)GlcNAc(b1-6)]Man(a1-6)[Gal(b1-4)GlcNAc(b1-3)Gal(b1-4)GlcNAc(b1-2)Man(a1-3)]Man(b1-4)GlcNAc(b1-4)[Fuc(a1-6)]GlcNAc. An outline of the steps: as §1
The target of test [20] is Gal(b1-4)GlcNAc(b1-3)Gal(b1-4)GlcNAc(b1-3)Gal(b1-4)GlcNAc(b1-3)Gal(b1-4)GlcNAc(b1-3)Gal(b1-4)GlcNAc(b1-2)Man(a1-3)[Gal(b1-4)GlcNAc(b1-3)Gal(b1-4)GlcNAc(b1-3)Gal(b1-4)GlcNAc(b1-3)Gal(b1-4)GlcNAc(b1-3)Gal(b1-4)GlcNAc(b1-2)Man(a1-6)]Man(b1-4)GlcNAc(b1-4)GlcNAc. An outline of the steps: as §1

The entries come from a sample that favours the strongest signals as a whole.

These results are taken from the supplement of paper PMC8728848.

B1: PX9961H-bth-557-24-557 (Bacteroides thetaiotaomicron) (protein)
chain: EETRTEVEKKNYMNNAEEAKDVLLGVYRTNTLDAMYGYYLSILFNLGTDISQVEGSGNENFRIIPTNSFPTTQSEVQQTWAALYTGIYRANDFLERISNKIGSYTTTDKKLATLYIAEARALRGMFYFELVRRFGNVVLMTSTQMSNQNPATYVQSAPEKVYEYIEDDLLYACDILPYATDDQYRESNDYRFSKGAALGLLTKVYATWAGYPVKDESKWEAAAKTARILVESGKHGLLKDYEQLWKNTCNGTWDPTESLIEISFYSPTVSGNSDPVGRIGKWNGVKTTAIAGVRGSCAANVKVVHTFVLDWREDVSDIRRDLSIANYQYTDTKKSLWVAGASDTDESAAEKDADPTKAQKNKQNYTPAKWDIQKYVTTNSFINNDKSNVNWYFLRYADVLLLYAEALNEWKHGPDAEAYNAINAVRRRGYGNPSNTSACDLPQGLDETSFREAVRKERSYELSFEGHRRQDLIRWGIYYKTVQATAKELGYWWEGTGSPNYSVATYTEEGKHELFPIPQRDMDLCIQFNQNPKW
As to B1, the “glycan array binding signal (z-score)” value in test [1] is 3.58; in test [2], -0.177; in test [3] it was -0.051; in [4] it was -0.38; in test [5], 0.014; in [6], -0.242. Further, the “glycan array binding signal (z-score)” value was -0.408 in test [7]; -0.18 in [8]; 4.31 in [9]; -0.134 in test [10]; -0.054 with Gal(a1-3)Gal(b1-4)Glc; 5.85 in test [11]. Further, the “glycan array binding signal (z-score)” value in test [12] is -0.025; in test [13], 5.54; in test [14], -0.03; in the test with Gal(b1-4)GlcNAc(b1-2)Man, -0.104; in test [15], 10.2; in test [16] it was 4.19. Moreover, the “glycan array binding signal (z-score)” value is 0.039 in test [17], 3.35 in test [18], 3.59 in test [19] and 5.22 in test [20].
